The full ranking holds about 33,000 sequences; the median of “E-score (-0.5 to 0.5)” is about -0.017, and the highest 2% start at about 0.3. The sample as a whole holds a higher share of the highest values than the screen did.
These sequences were tested against T1, Sut1 (UniProt P53032) (assay: PBM E-score (8-mer binding enrichment) (E-score (-0.5 to 0.5)); higher = stronger / more preferred TF binding). Details: protein concentration: 200 nM; construct: GST-full length.
T1 sequence: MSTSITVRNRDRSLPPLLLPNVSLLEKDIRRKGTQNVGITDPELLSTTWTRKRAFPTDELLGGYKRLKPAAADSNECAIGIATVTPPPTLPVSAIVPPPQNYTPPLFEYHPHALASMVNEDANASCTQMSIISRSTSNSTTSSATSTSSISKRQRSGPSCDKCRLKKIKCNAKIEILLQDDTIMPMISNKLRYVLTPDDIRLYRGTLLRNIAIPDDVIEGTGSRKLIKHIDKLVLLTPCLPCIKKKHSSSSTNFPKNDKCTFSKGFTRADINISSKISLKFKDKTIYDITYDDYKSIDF
Procedure: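 Universal 'all 10-mer' protein binding microarrays (Agilent AMADID 015681) probed with GST-tagged S. cerevisiae TFs (full-length or DBD) made by in vitro transcription/translation (PURExpress), about 100-200 nM. Bound TF was detected with fluorescent anti-GST. Each ungapped 8-mer (which stands for itself and its reverse complement) is scored by the PBM enrichment score (E-score), a modified Wilcoxon-Mann-Whitney statistic from -0.5 to +0.5, computed with the Universal PBM Analysis Suite. Scale: above 0.35 generally sequence-specific binding.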

**Q.** How did the “PBM E-score” value turn out when ACCGGAGA was run?
**A.** 0.43

**Q.** GAATATGC was tested. Which “PBM E-score” value did it give?
**A.** 0.0981

**Q.** Which “PBM E-score” value does the source give for AGCCACCG here?
**A.** -0.122

**Q.** How did the “PBM E-score” value turn out when AAGCCAGT was run?
**A.** -0.176

**Q.** For ACTTAAAC, which “PBM E-score” value is on record?
**A.** 0.241

**Q.** With GAGGATCA as the sequence, how does the “PBM E-score” value read?
**A.** -0.09

**Q.** GCCCATGA was tested. Which “PBM E-score” value did it give?
**A.** -0.222

**Q.** How did the “PBM E-score” value turn out when ATAAAATC was run?
**A.** 0.162

**Q.** Which “PBM E-score” value does the source give for CAGTACGA here?
**A.** -0.0772

**Q.** With GTTGCGCA as the sequence, how does the “PBM E-score” value read?
**A.** -0.226

**Q.** Which “PBM E-score” value does the source give for CTCCGCGC here?
**A.** 0.327

**Q.** Which “PBM E-score” value does the source give for AATTAATT here?
**A.** 0.206

**Q.** Which “PBM E-score” value does the source give for CCCAAGGC here?
**A.** -0.0767

**Q.** Which “PBM E-score” value does the source give for AACCGGTC here?
**A.** 0.0286

**Q.** With CCTAATTA as the sequence, how does the “PBM E-score” value read?
**A.** 0.039

**Q.** With ATTTCGAG as the sequence, how does the “PBM E-score” value read?
**A.** 0.164

**Q.** GGTTAACA was tested. Which “PBM E-score” value did it give?
**A.** 0.0261

**Q.** For GTCCGTTA, which “PBM E-score” value is on record?
**A.** 0.376

**Q.** ACTATTTG was tested. Which “PBM E-score” value did it give?
**A.** 0.252

**Q.** With CCTTCACC as the sequence, how does the “PBM E-score” value read?
**A.** -0.231

**Q.** How did the “PBM E-score” value turn out when ACCACTCT was run?
**A.** -0.157

**Q.** Which “PBM E-score” value does the source give for GATCGGAC here?
**A.** 0.367

**Q.** Which “PBM E-score” value does the source give for AAACTAAT here?
**A.** 0.292

**Q.** With CCCGACAA as the sequence, how does the “PBM E-score” value read?
**A.** 0.173

**Q.** How did the “PBM E-score” value turn out when CTAGCCTC was run?
**A.** -0.268

**Q.** Which “PBM E-score” value does the source give for ATTATATA here?
**A.** 0.337

**Q.** How did the “PBM E-score” value turn out when CGTCCGTC was run?
**A.** -0.154

**Q.** CGAGAATC was tested. Which “PBM E-score” value did it give?
**A.** 0.0357

**Q.** Which “PBM E-score” value does the source give for AAGACTAA here?
**A.** 0.0716

**Q.** For ACGGTATA, which “PBM E-score” value is on record?
**A.** -0.115

**Q.** With ATTCCAAA as the sequence, how does the “PBM E-score” value read?
**A.** 0.0401

**Q.** Which “PBM E-score” value does the source give for CGACACTC here?
**A.** 0.0434

**Q.** For GTCTATCA, which “PBM E-score” value is on record?
**A.** 0.101

**Q.** For AGTCTCCC, which “PBM E-score” value is on record?
**A.** -0.0841

**Q.** ACCCGCCT was tested. Which “PBM E-score” value did it give?
**A.** -0.184

**Q.** Which “PBM E-score” value does the source give for CGAGTGAG here?
**A.** 0.0764

**Q.** TGAGTAAA was tested. Which “PBM E-score” value did it give?
**A.** 0.0705

**Q.** With GAAGCTCC as the sequence, how does the “PBM E-score” value read?
**A.** 0.35

**Q.** Which “PBM E-score” value does the source give for ATTACATA here?
**A.** 0.154

**Q.** Which “PBM E-score” value does the source give for AAAACTGA here?
**A.** 0.12

**Q.** With AATAGCTG as the sequence, how does the “PBM E-score” value read?
**A.** 0.0185

**Q.** For GGACTTGA, which “PBM E-score” value is on record?
**A.** 0.339

**Q.** CCCGGACA was tested. Which “PBM E-score” value did it give?
**A.** 0.354

**Q.** How did the “PBM E-score” value turn out when AATCGGAC was run?
**A.** 0.338

**Q.** For GCAGTAAC, which “PBM E-score” value is on record?
**A.** -0.144

**Q.** How did the “PBM E-score” value turn out when GATAATTA was run?
**A.** 0.216

**Q.** How did the “PBM E-score” value turn out when AACCCCGA was run?
**A.** 0.447

**Q.** CCTGTTTC was tested. Which “PBM E-score” value did it give?
**A.** -0.0625

**Q.** AGAGCGGC was tested. Which “PBM E-score” value did it give?
**A.** -0.125

**Q.** With GGAAATTA as the sequence, how does the “PBM E-score” value read?
**A.** 0.286

**Q.** How did the “PBM E-score” value turn out when CCGGACAA was run?
**A.** 0.283

**Q.** For ATAAATAT, which “PBM E-score” value is on record?
**A.** 0.341

**Q.** For ATCCCTCC, which “PBM E-score” value is on record?
**A.** -0.194

**Q.** How did the “PBM E-score” value turn out when ACCCTATC was run?
**A.** 0.0201

**Q.** Which “PBM E-score” value does the source give for GGCGAGCC here?
**A.** -0.157

**Q.** Which “PBM E-score” value does the source give for AAATAAAG here?
**A.** 0.224

**Q.** GAGACCCC was tested. Which “PBM E-score” value did it give?
**A.** -0.146

**Q.** For TACCGGGA, which “PBM E-score” value is on record?
**A.** 0.229

**Q.** Which “PBM E-score” value does the source give for TAGTCCAA here?
**A.** -0.01

**Q.** Which “PBM E-score” value does the source give for CACTCGGA here?
**A.** 0.266

**Q.** With ATATCTCC as the sequence, how does the “PBM E-score” value read?
**A.** 0.341

**Q.** AGGAATAC was tested. Which “PBM E-score” value did it give?
**A.** -3e-05

**Q.** AATCCTCG was tested. Which “PBM E-score” value did it give?
**A.** -0.164

**Q.** How did the “PBM E-score” value turn out when TCCAGAGA was run?
**A.** -0.187

**Q.** With GGCTGTAC as the sequence, how does the “PBM E-score” value read?
**A.** -0.0774

**Q.** Which “PBM E-score” value does the source give for ACAGTTCG here?
**A.** 0.183

**Q.** For TAAGAATA, which “PBM E-score” value is on record?
**A.** -0.086

**Q.** How did the “PBM E-score” value turn out when TAGGTACA was run?
**A.** -0.0499

**Q.** With AACTAGAG as the sequence, how does the “PBM E-score” value read?
**A.** 0.0891

**Q.** GTGAACCA was tested. Which “PBM E-score” value did it give?
**A.** 0.00963

**Q.** How did the “PBM E-score” value turn out when AAAACAAA was run?
**A.** 0.312

**Q.** Which “PBM E-score” value does the source give for AGTAGTGC here?
**A.** -0.185

**Q.** Which “PBM E-score” value does the source give for ACTTATAT here?
**A.** 0.325

**Q.** Which “PBM E-score” value does the source give for CTCAGTTC here?
**A.** -0.0325

**Q.** Which “PBM E-score” value does the source give for AAATTTAA here?
**A.** 0.318

**Q.** ACTCCGGG was tested. Which “PBM E-score” value did it give?
**A.** 0.491

**Q.** CCCGGAGA was tested. Which “PBM E-score” value did it give?
**A.** 0.374

**Q.** For GCCCAAAA, which “PBM E-score” value is on record?
**A.** -0.0622

**Q.** With AAAGTAAT as the sequence, how does the “PBM E-score” value read?
**A.** 0.204

**Q.** Which “PBM E-score” value does the source give for CATTCGGG here?
**A.** -0.0375

**Q.** AGTAATTC was tested. Which “PBM E-score” value did it give?
**A.** 0.307

**Q.** AGCCAAAT was tested. Which “PBM E-score” value did it give?
**A.** 0.14

**Q.** With CAATATCA as the sequence, how does the “PBM E-score” value read?
**A.** 0.188

**Q.** With AACTTACT as the sequence, how does the “PBM E-score” value read?
**A.** 0.0273

**Q.** Which “PBM E-score” value does the source give for TCTTAGAA here?
**A.** 0.283

**Q.** For GCGTCTAA, which “PBM E-score” value is on record?
**A.** -0.155

**Q.** With ATAACTCG as the sequence, how does the “PBM E-score” value read?
**A.** 0.149

**Q.** AAACGGGA was tested. Which “PBM E-score” value did it give?
**A.** 0.159

**Q.** For CCAGAAAC, which “PBM E-score” value is on record?
**A.** -0.0561

**Q.** Which “PBM E-score” value does the source give for AGGGCAGA here?
**A.** -0.348

**Q.** ACGAGGTG was tested. Which “PBM E-score” value did it give?
**A.** -0.21

**Q.** CGACGGAA was tested. Which “PBM E-score” value did it give?
**A.** 0.116

**Q.** How did the “PBM E-score” value turn out when CTCAGCTA was run?
**A.** -0.13

**Q.** ACAACTCC was tested. Which “PBM E-score” value did it give?
**A.** 0.431

**Q.** Which “PBM E-score” value does the source give for TAAACTAA here?
**A.** 0.323

**Q.** How did the “PBM E-score” value turn out when AAGCACGC was run?
**A.** -0.122

**Q.** GGGTCCGA was tested. Which “PBM E-score” value did it give?
**A.** 0.295

**Q.** AATCCGAC was tested. Which “PBM E-score” value did it give?
**A.** 0.0553

**Q.** For ACGGTCCT, which “PBM E-score” value is on record?
**A.** -0.258

**Q.** For ATACGTTC, which “PBM E-score” value is on record?
**A.** -0.101

**Q.** With ACATATAT as the sequence, how does the “PBM E-score” value read?
**A.** 0.266

**Q.** Which “PBM E-score” value does the source give for ACCACCGT here?
**A.** -0.0843

**Q.** How did the “PBM E-score” value turn out when CCCCGTCC was run?
**A.** -0.194

**Q.** CTATTAAA was tested. Which “PBM E-score” value did it give?
**A.** 0.0826

**Q.** With AAGCCAAC as the sequence, how does the “PBM E-score” value read?
**A.** 0.118

**Q.** Which “PBM E-score” value does the source give for AGTTCGGA here?
**A.** 0.352

**Q.** How did the “PBM E-score” value turn out when TAGTTATA was run?
**A.** 0.318

**Q.** Which “PBM E-score” value does the source give for AATCGGCC here?
**A.** -0.109

**Q.** GACTCATA was tested. Which “PBM E-score” value did it give?
**A.** 0.0779

**Q.** CTTAACAC was tested. Which “PBM E-score” value did it give?
**A.** -0.122

**Q.** CTCAAGCC was tested. Which “PBM E-score” value did it give?
**A.** -0.126

**Q.** How did the “PBM E-score” value turn out when CGACTCCA was run?
**A.** -0.132

**Q.** ACCTCTAG was tested. Which “PBM E-score” value did it give?
**A.** -0.0682

**Q.** With AATTGTAC as the sequence, how does the “PBM E-score” value read?
**A.** 0.146

**Q.** How did the “PBM E-score” value turn out when CTCCGTCC was run?
**A.** 0.307

— the supplement of paper PMC3334620
